Only some compounds are listed: those with a hit (about 1.8% of all), similar ones and a draw of the others.
GLP1R inv ag – inverse agonists of human GLP-1 receptor; P43220; HEK293 GLP-1R CRE-luciferase, luminescence, 24 h; GLP-1R form is constitutively active; hit rate 1.6% among 410,000; Potency, µM (titrated, usually from 38.3 µM), for inactives: at the highest dose activity change, negative = inhibition, usual class: inhibitors; further: potency means the concentration at half of the fitted maximal effect; on the % scale 0 is the no-effect control and ±100 the full control effect; nearly all actives have a fitted effect of over 55% in size
Target sequence (P43220 whole entry, looked up): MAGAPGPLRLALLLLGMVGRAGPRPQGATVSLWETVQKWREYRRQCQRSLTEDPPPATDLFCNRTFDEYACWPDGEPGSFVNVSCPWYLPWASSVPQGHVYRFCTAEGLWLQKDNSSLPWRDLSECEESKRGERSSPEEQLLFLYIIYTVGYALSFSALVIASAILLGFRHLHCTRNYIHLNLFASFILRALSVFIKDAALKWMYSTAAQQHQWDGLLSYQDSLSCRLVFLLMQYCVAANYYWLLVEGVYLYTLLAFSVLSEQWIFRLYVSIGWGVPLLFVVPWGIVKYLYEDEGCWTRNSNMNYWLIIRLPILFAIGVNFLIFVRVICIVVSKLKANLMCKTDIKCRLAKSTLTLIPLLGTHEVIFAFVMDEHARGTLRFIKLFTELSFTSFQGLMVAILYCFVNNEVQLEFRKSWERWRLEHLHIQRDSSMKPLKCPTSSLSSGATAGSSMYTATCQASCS
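Luminescence readout: a drop in cAMP-driven luciferase signal flags inverse agonism at a constitutively active GLP-1R stably expressed in HEK293. Compound exposure lasted 24 hr at 37 deg C, 5% CO2.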
GLP1R cytotox – cytotoxic in the GLP-1 receptor inverse agonist counter-screen. HEK293 cAMP-luciferase reporter cells, luminescence, 24 h. hit rate 0.13% among 410,000. Potency, µM (series often up to 38.3 µM), for inactives: at the top dose activity change, negative = inhibition, most hits filed as inhibitors;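 further: loss of luciferase light is scored as toxicity; potency means the concentration at half of the fitted maximal effect; on the % scale 0 is the no-effect control and ±100 the full control effect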
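Seeding density was 200 cells/uL; after overnight-length (12 h) culture, 23 nL compounds went on for 24 h at 37 °C. Readout used a luciferase detection reagent, luminescence taken after 12 min at room temperature.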
TRPML1 blocker – human mucolipin-1 channel inhibition; Q9GZU1; TRPML1-inducible cells, Ca2+ dye fluorescence, FDSS; hits give low values; inhibition of EC80 agonist-evoked calcium signal; activity change, negative = inhibition, % (no concentration beside the values); hit rate 0.02% among 390,000; AID 624415; in the data active means activity change below about -50%; inconclusive means between about -30% and that limit;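 further: stimulus is agonist 54-4 at its EC80 concentration; on the % scale 0 is the no-effect control and ±100 the full control effect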
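Calcium fluorescence in TRPML1-DL cells induced overnight with Tet: a 110 s read after compound pin addition, then a 110 s antagonist read after challenge with 54-4 at 4 uM final (EC80).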
TRPML1 agonist – activates the human TRPML1 channel; hit rate 0.12% among 410,000; TRPML1-expressing cells, Ca2+ dye fluorescence, FDSS; Q9GZU1; activation, % (concentration not given with the values); in the data active means activation above about 50%; inconclusive means mostly about 30% to 49%; further: 0% is about no effect
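In this qHTS format, compounds were pin-transferred onto Ca8-dye-loaded TRPML1-DL cells induced with Tet overnight, and intracellular Ca2+ fluorescence was recorded kinetically for 110 s after a 10 s baseline. A subsequent 4uM final 54-4 (EC80) addition followed by a second 110 s read served as the antagonist phase.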
GLP-1R agonist – agonists of human GLP-1 receptor | P43220 | HEK293 GLP-1R CRE-luciferase, luminescence, 4-6 h; cells express a hypersensitive GLP-1R form | Potency, µM (highest dose often 45.6 µM), without a hit: at the highest dose activation, actives largely listed as activators | hit rate 0.007% among 380,000 | AID 624172; further: potency means the concentration at half of the fitted maximal effect; % of control where 0% means no effect
Numbers without * were called inactive. Unless noted, the call rests on the fitted dose curve; in most records, active means well fitted curve in the direction sought with a large enough effect; inconclusive means small, poorly fitted or top-dose-only effect, or another doubt; inactive means no such curve, though single readings can be large; an effect the other way counts as inactive or inconclusive.

How did CCN1CCc2c(sc(NC(=S)NC(=O)c3cccc(F)c3)c2C(N)=O)C1 do in these assays?
TRPML1 agonist: 8

How did O=C1/C(=C\c2ccc(O)c(O)c2)SC(=S)N1Cc1ccccc1 do in these assays?
GLP1R inv ag: inconclusive; GLP1R cytotox: 10µM*; TRPML1 blocker: -7; TRPML1 agonist: 27; GLP-1R agonist: 6%

What do the screens show for `COc1ccc(C2CC(=O)N(Cc3ccccc3)c3c2c(C)nn3-c2nc(C)cc(C)n2)c(OC)c1` (configuration not stated)?
GLP1R inv ag: 10%; GLP1R cytotox: 2%; TRPML1 blocker: -27; TRPML1 agonist: -1

How did CC1CCN(S(=O)(=O)c2ccc(C(=O)NCc3ccc4c(c3)OCO4)cc2)CC1 do in these assays?
GLP1R inv ag: 0%; GLP1R cytotox: 6%; TRPML1 blocker: 17; TRPML1 agonist: 1; GLP-1R agonist: 2%

What do the screens show for `CCn1ncc(Br)c1C(=O)Nc1ccc(C(C)C)cc1`?
GLP1R inv ag: 8.9µM*; GLP1R cytotox: 3%; TRPML1 blocker: -8; TRPML1 agonist: 4; GLP-1R agonist: inconclusive

Results for C/C(=C\[C@@H](NP(=O)(c1ccccc1)c1ccccc1)c1ccccc1)CO[Si](c1ccccc1)(c1ccccc1)C(C)(C)C ?
GLP1R inv ag: 7.9µM*; GLP1R cytotox: -12%; TRPML1 blocker: 8; TRPML1 agonist: 0; GLP-1R agonist: -5%

What do the screens show for `Cc1cc(C)c(NC(=O)CNC(=O)CN(C)Cc2ccc(Br)s2)c(C)c1`?
GLP1R inv ag: 6.3µM*; GLP1R cytotox: -5%; TRPML1 blocker: -1; TRPML1 agonist: -1; GLP-1R agonist: -7%

Results for O=C(CNC(=S)N(CCCN1CCOCC1)Cc1cccs1)NCc1ccccc1 ?
GLP1R inv ag: -9%; GLP1R cytotox: -5%; TRPML1 blocker: 2; TRPML1 agonist: 0; GLP-1R agonist: 6%

How did CN(C)CCCN(C(=O)c1ccc2c(c1)CCCC2)c1nc2cc3c(cc2s1)OCO3 do in these assays?
GLP1R inv ag: 2µM*; GLP1R cytotox: inconclusive; TRPML1 blocker: 6; TRPML1 agonist: -1; GLP-1R agonist: 9%

Results for O=C(Nc1cccc(Cl)c1)N1CCC(CO)(CCOc2ccccc2)CC1 ?
GLP1R inv ag: inconclusive; GLP1R cytotox: -19%; TRPML1 blocker: -14; TRPML1 agonist: 1; GLP-1R agonist: 15%

Results for COc1cc2nc(CC(O)c3nc4cc(OC)c(OC)cc4[nH]3)[nH]c2cc1OC (configuration not stated) ?
TRPML1 agonist: 0

How did CC1C(=O)N(Cc2cn(Cc3ccco3)nn2)CCS(=O)(=O)N1Cc1ccc(-c2ccc(Cl)cc2)cc1 (configuration not stated) do in these assays?
GLP1R inv ag: 11µM*; GLP1R cytotox: -20%; TRPML1 blocker: -8; TRPML1 agonist: 0; GLP-1R agonist: -2%

What do the screens show for `O=C(NCc1cccc(F)c1)c1ccccc1NC(=O)c1nsc2ccccc12`?
GLP1R inv ag: 11%; GLP1R cytotox: -17%; TRPML1 blocker: inconclusive; TRPML1 agonist: 3

Results for S=C1SCN(Cc2cccnc2)CN1Cc1cccnc1 ?
GLP1R inv ag: 3.2µM*; GLP1R cytotox: inconclusive; TRPML1 blocker: -5; TRPML1 agonist: 0; GLP-1R agonist: -2%

What do the screens show for `CC(CNC(=O)c1cnn(-c2ccc(F)cc2)c1-n1cccc1)c1ccccc1` (configuration not stated)?
GLP1R inv ag: 10µM*; GLP1R cytotox: 2%; TRPML1 blocker: 10; TRPML1 agonist: 11; GLP-1R agonist: 11%

What do the screens show for `NC(=O)[C@H]1CC2(CC(c3cccc(NC(=O)COc4ccc(Cl)cc4)c3)=NO2)CN1C(=O)CC(c1ccccc1)c1ccccc1` (some centres not stated)?
GLP1R inv ag: 10µM*; GLP1R cytotox: 2%; TRPML1 blocker: 24; TRPML1 agonist: 1; GLP-1R agonist: -4%

Results for CCOc1cccc(C2c3[nH]c4ccccc4c3CCN2C(=O)CSCc2ccc(F)cc2)c1 (configuration not stated) ?
GLP1R inv ag: inconclusive; GLP1R cytotox: -7%; TRPML1 blocker: 49; TRPML1 agonist: 1

How did CC(C)(C)C1CCc2c(sc(NC(=O)c3cccs3)c2C(=O)N2CCCCC2)C1 (configuration not stated) do in these assays?
GLP1R inv ag: 3.5µM*; GLP1R cytotox: 0%; TRPML1 blocker: 2; TRPML1 agonist: 0; GLP-1R agonist: -15%

Assay outcomes deposited in PubChem by National Center for Advancing Translational Sciences (NCATS).
